{
  "source": "the supplement of paper PMC12632987",
  "binders": {"B1": {"name": "GBRAP_35_5547 (protein)", "chain": "DPETETVEMLLNTMEDIVLALPDVSPEDLETLTKHLIDLANLAIEEKPKNKELLERLIKALEEAIKIVEASDLPEEVKAELLKELEKARKEAEKLLEKVK"}, "B2": {"name": "GBRAP_35_5545 (protein)", "chain": "DFDEETVEMLLNTMEDIVLALPDVSPEEKLILARHLIDLAEKAIEEKPKNVELLKRGIEVLERAIEIVKASDLPEEEREELIERLEEVKEKFEKLLKENE"}, "B3": {"name": "GBRAP_35_5544 (protein)", "chain": "MEEEETVEMLLNTMEDIVLALPDVSPEEQLILTKHLIKLAKLAIEEKPKNKELLKRGIEALKEAIKIVKESDLPEEEKEKLLKELEEAKEKFEKLLKKVE"}, "B4": {"name": "GBRAP_128_3307 (protein)", "chain": "MDEELLEEARELIERLKEADEEEAAELVREIAELLEKATPEEREEIAELFEEALKELSAEKLDVVADTLRELIPKATPETANVLADLQVEALNLAEEKEE"}, "B5": {"name": "GBRAP_160_4379 (protein)", "chain": "SEELKELKEEVKKLKEEFKEEAKDLSTAEVRTLAIGVLSEIAALVWSNEAVSEETKDKIMKIIDDAIAKIRANADASPEEIVAIVTEAFDKIIELIEKEE"}, "B6": {"name": "GBRAP_125_3112 (protein)", "chain": "NMEEILEALRIILKALGFDEEEIEEAVRLAREYGIKGTMIAAALALGWEEVAELLEKLSEEEVKEALLRTAEKIKENPELTPEEVKELLKEVLKEILEKK"}, "B7": {"name": "GBRAP_11_2866 (protein)", "chain": "NKEKLKEIAELLEKLIEVLERLLEEGVDNEELREEALKLAKEILELVKKYSDEADVKLAEYALELLEKAEEDPANAEQYVQEALAFARVLLGNVLLRIDE"}, "B8": {"name": "GBRAP_52_6101 (protein)", "chain": "AAAEAEALVERLLALVRAGREAEARAEAAALAAEMDEARLRVLTEALAARARAAAPEDLDAVWRLAELLADELEAAGWPDVLVDDLLAATAAALYERELA"}, "B9": {"name": "GBRAP_128_3576 (protein)", "chain": "SDEEILEKAKELIKKIIESDVEEAKKYAEELAKLLKEADPETREKIVELILEALPKLSVEKLEVLADVFREQRPKADPETANLLAEIEVEALNEAVEKEE"}, "B10": {"name": "GBRAP_166_4948 (protein)", "chain": "SLEEVIEETREFIRELAERMKTLNDEERLDALIEIAERLEEARKAGVSEEDLLELVREALELVKEAGGSVEQFVGALDMFVDLDEEELDKVAEIAEEVKA"}, "B11": {"name": "GBRAP_137_3672 (protein)", "chain": "MIDAKIEIEDGLAYAELTYKGSLEEAKKAAEIAEEIAGKIPGIAISTKVDEDGTLTIDLGGTLEQIMKFLKELAKALNVTINVTIKDLDTGETTKETIKA"}, "B12": {"name": "GBRAP_160_4310 (protein)", "chain": "KEELEALKKEVKEIFEEAKKLIEGETKEQQKAIVKVALGEVILLAFESPAITEEAEEKIAEIADEAIATLDANPDLTTEEIKKLLEEAEKKILELIEKLK"}, "B13": {"name": "GBRAP_74_6571 (protein)", "chain": "MEKYTKEMKAAAAAGDVKKAIKIVEEMIEKGIKKVSAEFLNALATIAEKHLPKATPEEQERFIDAASELVDLVLESEQDEETYKALNKLITALYEAELAR"}, "B14": {"name": "GBRAP_57_6475 (protein)", "chain": "MERLKAVEEAAERALALIDARAPREEILAAVRELAELLSEETLRDVLLIADPEAPEDLSKEEAIARLVALAAAYLDAGDYDGLRRLVELMLGTAEMDFEE"}, "B15": {"name": "GBRAP_39_5697 (protein)", "chain": "EREEEAEDTFSYLEAIGAKYQVEEKISLEEARERTRELAERFIKEHPEIAEVLKELLELAEKAGDLAILALLGLLLRAEEGTPLEEIKKDAELLIEYLKS"}, "B16": {"name": "GBRAP_125_2965 (protein)", "chain": "SEEEALEALAIIAKALGFDEDEVEEAVELARRFGLKKTLIALFLAEGYEEVADLVEKLTEEEAREVAKKLAEEIKKNPELTPEEVVELAKKLFEEVIAKK"}, "B17": {"name": "GBRAP_80_6822 (protein)", "chain": "MEEELEANLKALEAVDPEIAKIVREIVEIARELGVPLETLVRLAKAILELAKVDKEKARELAEELLEELREEREEGDREGALAELVDAESEALLEVEELE"}, "B18": {"name": "GBRAP_184_5158 (protein)", "chain": "KVLERTIEADNLEELKKKLKEIKEEAAKTKADLIVVLNLKELTKEMLETALSTLGEIKKEGLAPSITLLIENEMNDEQIDFALKLADEAGVTLVVAIPDE"}, "B19": {"name": "GBRAP_160_4463 (protein)", "chain": "KEEVKEAVEELRERVEEVLEDSENMSPEQILLAVAVEVGSSLLEWEEEGKISDEQAEILAKAIDELLRLAKEEKNASPEEAKKRAREIVEKAAKEILAAA"}, "B20": {"name": "GBRAP_78_6736 (protein)", "chain": "EIEELIDKALEELNRAARLAQQFPLEEQTELLDLIIDASTLLEEAEEEGFDLKLLEEALKKLKEALKLAKKLKTPLAEKLAKELEEAIKLVEKAIKLVKE"}, "B21": {"name": "GBRAP_128_3567 (protein)", "chain": "STAAAVAQARALLEAIKAGDAATRRAAAEALVALLAAADPETREAITAEILERLPELSAEDLEVLADVFRAARPAADPATAEALAEIQVEALNEREEKEE"}, "B22": {"name": "GBRAP_35_5597 (protein)", "chain": "DTDQLAVDSLIDMIEATIEGIPELPVDTLVSITNLLIKDAEELRKQLKNNVEALERIAKALEKLKEALKKHHGDNPKVQETIEKVEKAIKELKEQAKKAL"}, "B23": {"name": "GBRAP_184_5329 (protein)", "chain": "KTLEVHIENLPIEEIKKKVEEALKEAAAQGAALSIYIDASGYSIEEIKELIEYIGELAKKYGVKDVTLGIDKAVNEEEADILIEIADKYGIRLVLPLEDE"}, "B24": {"name": "GBRAP_184_5332 (protein)", "chain": "KTLEVHIENLPIEEIIKKVEEAAKKAAEEGADLLISIDASGYSIEEIIELIKKIGEIAKKYGVKNVTLGIDKEVNEEEADKLIEEADKYGIRLVLPLKDE"}, "B25": {"name": "GBRAP_83_6990 (protein)", "chain": "KEKITVAANGDDIEEAAEIVIDLTKEEGYEVDVEIIATKEDWEKVLEMVERLAEAGIETDITVLAEGITEEEAKEKQKELEEIAKEHGVNINVKVYAIEP"}, "B26": {"name": "GBRAP_83_6970 (protein)", "chain": "MEKVDVVTTPDHVEEAAEAARDLAEEEGYEVTVILVGSPEEVLKSAEIVAEKLKDIKNVSIRAAVRGVRKEEAEKTKKKLEEIGKKYGLKVEFDAELIEE"}, "B27": {"name": "GBRAP_106_2555 (protein)", "chain": "SEEEKFEKLIKESREEAEKEIADTRAWLAARRDQLTPEEIRAIETYTKKYLVAKILHKAIEAGFITKEEAEEILKEALSKTDFTPEEAVKFTLEKIKELY"}, "B28": {"name": "GBRAP_160_4810 (protein)", "chain": "KEKAEKLMEEARKDLLETAEASADLPIEDRARLLEAEGYTSILDFEEELNISDETEEELDEVVDDLVARLLANPDLSREEVLALVEEAVERMKEIVEKEV"}, "B29": {"name": "GBRAP_160_4809 (protein)", "chain": "MEKAEKLLEEARKDLLETAEASKDLPIEDRARLLEAEGYTSILDFEEELNISDETEEKLAQVVDDLVATLLANPDLSDEEVLALVEEAAEKMKEIVKEEV"}},
  "note": "Whole data set: some 4,500 sequences, median “median log2 fold change of GCK-ALFA target abundance (FLAG IP / Myc IP barcode read proportion)” near 0.078, cut for the lowest 2% near -0.6. The full list was thinned out, with the lowest values kept by preference.",
  "data": [
    {"molecular_target": "GABARAP, O95166", "sequence (O95166 whole entry, the tested form may be a part)": "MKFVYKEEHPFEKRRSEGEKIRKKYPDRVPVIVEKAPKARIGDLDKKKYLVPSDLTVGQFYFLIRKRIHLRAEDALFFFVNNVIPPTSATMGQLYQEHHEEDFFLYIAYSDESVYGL", "test": "median log2 fold change of GCK-ALFA target abundance (FLAG IP / Myc IP barcode read proportion) (log2 ratio); each designed protein is fused to an ALFA-tag nanobody in HEK293 cells to bring the named protein to FLAG-tagged glucokinase (GCK); Myc marks an untargeted standard; higher = target protein stabilised (more abundant)", "conditions": "target protein: 3xFLAG-MCP-GCK-ALFA reporter; HEK293 landing pad (RPLP)", "protocol": "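LABEL-seq trans screen in HEK293 landing-pad cells. Each de novo designed 100-aa effector handle, binding the indicated effector (E3 ligase, DUB or autophagy protein), is fused to a constant NbALFA target handle and induced with 2 ug/mL doxycycline. A FLAG-MCP-GCK-ALFA target and a Myc-MCP standard reporter were transfected, and after 48 h circRNA barcodes were recovered by anti-FLAG and anti-Myc IP and sequenced. The value is the median across barcodes (at least 3 per design) of log2(FLAG/Myc read-proportion ratio), with the two transfection replicates pooled. Negative values mean degradation and positive values mean stabilisation of the target.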", "values": [
      {"binder": "B1", "median log2 fold change": 0.0216},
      {"binder": "B2", "median log2 fold change": 0.127},
      {"binder": "B3", "median log2 fold change": -0.612},
      {"binder": "B4", "median log2 fold change": 0.0926},
      {"binder": "B5", "median log2 fold change": 0.234},
      {"binder": "B6", "median log2 fold change": -0.66},
      {"binder": "B7", "median log2 fold change": -0.0773},
      {"binder": "B8", "median log2 fold change": -0.279},
      {"binder": "B9", "median log2 fold change": 0.00207},
      {"binder": "B10", "median log2 fold change": 0.0139},
      {"binder": "B11", "median log2 fold change": 0.117},
      {"binder": "B12", "median log2 fold change": -0.615},
      {"binder": "B13", "median log2 fold change": -0.298},
      {"binder": "B14", "median log2 fold change": 0.257},
      {"binder": "B15", "median log2 fold change": 0.186},
      {"binder": "B16", "median log2 fold change": -0.872},
      {"binder": "B17", "median log2 fold change": -0.574},
      {"binder": "B18", "median log2 fold change": -0.0197},
      {"binder": "B19", "median log2 fold change": -0.697},
      {"binder": "B20", "median log2 fold change": -0.0442},
      {"binder": "B21", "median log2 fold change": 0.197},
      {"binder": "B22", "median log2 fold change": 0.00193},
      {"binder": "B23", "median log2 fold change": -0.086},
      {"binder": "B24", "median log2 fold change": -0.598},
      {"binder": "B25", "median log2 fold change": -0.0785},
      {"binder": "B26", "median log2 fold change": 0.197},
      {"binder": "B27", "median log2 fold change": -0.507},
      {"binder": "B28", "median log2 fold change": -0.669},
      {"binder": "B29", "median log2 fold change": -0.35}
    ]}
  ]
}
